Consider 40 compounds from PubChem BioAssay (NCI).

About 83,000 compounds went through this panel and 20% of them were active in at least one assay; those are over-represented in the sample as a whole.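 Percent growth is the endpoint: 0 to 100 indicates growth inhibition (40 means 60% inhibition), 0 means no net growth, and negative values indicate cell death.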 Activity calls are given as the source filed them.

This assay deals with CAKI-1 renal. Description: NCI-60 one-dose screen, 48 h (100 = growth as untreated, 0 = no growth, -100 = all killed). The note with it: 10 µM unless noted. Here is the method:
Growth inhibition of the CAKI-1 human tumor cell line is measured as a screen for anti-cancer activity. Cells are grown in 96 well plates and exposed to the test compound for 48 hours. Compounds are tested at a single concentration, which is 10^-5 M for most compounds. The reported endpoint is percent growth (GI% or GIPRCNT), where numbers from 0 - 100% represent growth inhibition, and numbers from -100% - 0 represent cell death. For example, a value of 40 represents 60% growth inhibition. A value of 0 means no net growth occurred over the course of the experiment. A value of -40 indicates 40% of cells at the beginning of the experiment died by the end of the experiment. A value of -100 means all cells are dead at the end of the experiment.
NCI-60 Human Tumor Cell Lines Screen was performed using the standard one-dose NCI protocol, which is described in more detail at https://dtp.cancer.gov/discovery_development/nci-60/default.htm.
Compounds with GIPRCNT values below 10 were considered active. Activity score was based on GIPRCNT using the following formula: […]
Score is 0 for GIPRCNT values of 100 or above, 50 for GIPRCNT values of 0, and 100 for GIPRCNT values of -100.
In the case of `N#Cc1cccc(/C(N)=N/C(N)=N/c2nc3ccccc3s2)c1`, the growth is 34% (inactive).

As to `Nc1ncc(-c2ccc3ncnc(Nc4cccc(Cl)c4F)c3c2)cn1`, the growth was 38% (inactive).

On to `O=c1[nH]c2ccccc2cc1CSc1ccccc1Nc1nccc(-c2ccc(Cl)cc2)n1`, for which the growth was 80.6% (inactive).

As to `Cc1cc(S(=O)(=O)N(C)C)cc(NCC(=O)NC(=O)NCC(C)C)c1C`, the growth was 64.3% (inactive).

On to `CC1(C)[C@@H](O)CC[C@]2(C)[C@H]3CC[C@@H]4[C@H]5[C@H](C(=O)/C=C\c6ccc([N+](=O)[O-])cc6)CC[C@]5(O)CC[C@@]4(C)[C@]3(C)CC[C@@H]12`, for which the growth is 27.4% (inactive).

As for `O=C(Nc1ccc2c(ccn2Cc2ccccn2)c1)c1cnccn1`, the growth is 66.2% (inactive).

On to `O=C(CN1CCN(c2cc(=O)n(-c3ccccc3)c3ccccc23)CC1)Nc1nc(-c2ccc(Cl)cc2)cs1`, for which the growth was 49.6% (inactive).

Consider `COc1cc2nc(Cl)nc(Nc3cccc(C4=Nc5c(N)nc(N)nc5NC(c5ccc(F)cc5)C4)c3)c2cc1OC` (stereo not given), for which the growth is 88.8% (inactive).

As to `Cc1ccc(-c2cc3nc(C(Cl)Cl)nc(C)n3n2)cc1`, the growth is 96.4% (inactive).

Consider `O=C(Nc1ccc(N=Cc2c(O)[nH]c3ccccc23)cc1)Nc1nccs1`, for which the growth was 32.9% (inactive).

`CC1(C)CC[C@]2(C(=O)N3CCOCC3)CC[C@]3(C)C(=CC[C@@H]4[C@@]5(C)C/C(=C/c6ccco6)C(=O)C(C)(C)[C@@H]5CC[C@]43C)[C@@H]2C1`: the growth is 37% (inactive).

Turning to `COc1cc2nc(Cl)nc(Nc3cccc(C4=Nc5c(N)nc(N)nc5NC(c5ccc(Br)cc5)C4)c3)c2cc1OC` (stereo not given), the growth was 90.3% (inactive).

Consider `Cc1cc2nc(C(Cl)Cl)nc(-c3cccs3)n2n1`, for which the growth is -30.9% (active).

Regarding `COc1cc(-c2nc(SCCC(C)C)nc(NNC(=O)c3ccncc3)c2C#N)cc(OC)c1OC`, the growth is 37.8% (inactive).

Take `CCNC(=O)N1CCc2cc(OC)c(OCCc3ccc(OC)cc3)cc2C1c1ccc(Cl)cc1C` (stereo not given): the growth was 23.3% (inactive).

For the compound `CCn1c(SCC(=O)Nc2cccc(C(=O)/C=C/c3ccc(C)cc3)c2)nc2ccccc2c1=O`, the growth is 80.2% (inactive).

Take `COc1c(N2CC3CCCNC3C2)c(F)cc2c(=O)c(C(=O)N/N=C/c3ccc(F)cc3)cn(C3CC3)c12` (stereo not given): the growth is 87.7% (inactive).

As to `NS(=O)(=O)c1ccc(Nc2nc(N/N=C/c3c[nH]c4ccccc34)nc(Nc3ccccc3)n2)cc1`, the growth was 53.9% (inactive).

Take `CCCCCc1ccc(S(=O)(=O)Nc2cccc(-c3csc(NC(=O)CCCCCN4CCN(CCO)CC4)n3)c2)cc1`: the growth is 95.3% (inactive).

Turning to `Cc1occc1-c1nc2s/c(=C/c3ccc(-c4cc(C(F)(F)F)ccc4Cl)o3)c(=O)n2n1`, the growth was 89.2% (inactive).

`Cn1ccnc1C(=O)/C=C/c1ccc(CNC(=O)c2c(F)c(F)c(F)c(F)c2F)cc1`: the growth is 76% (inactive).

As to `O=C(CN1CCN(c2cc(=O)n(-c3ccccc3)c3ccccc23)CC1)Nc1nc(-c2ccccc2)cs1`, the growth is 61.4% (inactive).

Consider `Cn1cc(CNc2nc3ccc(OC/C(=C/F)CN)cc3o2)ccc1=O`, for which the growth was 91% (inactive).

On to `O=C(O)c1cn(C2CC2)c2cc(N3CCN(C(=O)CN4C(=O)CSC4=O)CC3)c(F)cc2c1=O`, for which the growth is 76.2% (inactive).

With `COC(=O)c1ccc(NC2=C/C(=N/S(=O)(=O)c3ccc(C(=O)O)cc3)c3ccccc3C2=O)cc1`, the growth is 20.4% (inactive).

`Cc1ccc(N2C(=O)/C(=C/C=C/c3ccco3)SC2=S)cc1`: the growth is 90.4% (inactive).

For `C[C@@H](Nc1ncnc2ccc(-c3cnc(Cl)c(NS(C)(=O)=O)c3)cc12)c1ccccc1`, the growth was 10.1% (inactive).

Turning to `COc1ccc(/C=C/C(=O)c2cccc(NC(=O)CSc3nc4ccccc4c(=O)n3-c3ccccc3)c2)cc1OC`, the growth was 88% (inactive).

For `CS(=O)(=O)Nc1cc(-c2ccc3ncc(C#N)c(NCc4ccccc4F)c3c2)cnc1Cl`, the growth is -8.09% (active).

Take `N=c1c2cc(-c3ccccc3)oc2ncn1/N=C/c1ccc(Cl)cc1`: the growth is 97.7% (inactive).

As to `CCc1cccc2c3c(sc12)C(c1ccc(Cl)cc1)C(C#N)=C(/N=C/c1ccc(Cl)cc1)O3` (stereo not given), the growth is 37.5% (inactive).

Regarding `COc1ccc(CCOc2cc3c(cc2OC)CCN(C(=O)NCc2cocn2)C3c2ccc(C)cc2C)cc1` (stereo not given), the growth is 13.2% (inactive).

For `O=C(CCn1cc[n+](CC(=O)c2ccc(-c3ccccc3)cc2)c1)Nc1cccc2cccnc12`, the growth was 104% (inactive).

As to `CCOP(=O)(OCC)OC[C@]12CCC(C)(C)C=C1[C@H]1CC[C@@H]3[C@@]4(C)CC[C@H](OP(=O)(OCC)OCC)C(C)(C)[C@@H]4CC[C@@]3(C)[C@]1(C)CC2`, the growth was -63% (active).

As for `Cn1cc(-c2cc(N)n3nc(-c4cn(C)c5ccccc45)cc3n2)c2ccccc21`, the growth was 94.6% (inactive).

Consider `N#Cc1cn(Cc2ccc(Cl)cc2Cl)c(C(=O)c2ccc(Br)cc2)c1N`, for which the growth was 92.3% (inactive).

For `C=C(C=O)[C@@H]1CC[C@]2(C)[C@H](CC=C3[C@H]4[C@@H](C)[C@H](C)CC[C@]4(C(=O)OC)CC[C@]32C)[C@@]1(C)CCC#N`, the growth was 3.89% (active).

For `CNc1ncc2cc(-c3ccc(-c4ncccc4F)cc3Cl)c(=O)n(CC3OCC(N)CO3)c2n1` (stereo not given), the growth was 0.298% (active).

With `CNC(=O)c1cc(Oc2ccc3nc(NC(=O)c4cccc(OC(F)(F)F)c4)sc3c2)ccn1`, the growth is 73.9% (inactive).

On to `COc1ccc(/C=C(\C#N)C(=O)N2c3ccccc3Sc3ccc(SC)cc32)cc1F`, for which the growth was 68.9% (inactive).
